The source of these data is PubChem BioAssay (NCI).

Among the test systems are NCI-H23 lung; NCI-H226 lung; NCI-H322M lung; HOP-62 NSCLC; NCI-H460 lung; NCI-H522 lung; A549/ATCC NSCLC; 786-0 renal; COLO 205 colon; DU-145 prostate.
Test in all cases: NCI-60 one-dose screen, 48 h (100 = growth as untreated, 0 = no growth, -100 = all killed)
Holding throughout (conditions): 10 µM

About 83,000 compounds went through this panel and 20% of them were active in at least one assay; those are over-represented in the sample as a whole.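 Growth was measured after 48 h exposure to one concentration of compound in 96-well plates. Values under 10 count as active.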 A number with no mark means an inactive call. Active and inactive are the calls of the source.

`Cc1nc2c(c(=O)[nH]1)OCN(Cc1ccccc1)C2`: the growth in the test on NCI-H23 lung was 100%; in the test with NCI-H226 lung, 103%; in the test with NCI-H322M lung, 105%; in the test on HOP-62 NSCLC, 107%; with NCI-H460 lung, 110%; with NCI-H522 lung it was 111%. In addition, the growth in the test on A549/ATCC NSCLC was 112%; with 786-0 renal, 101%; in the test on COLO 205 colon, 112%; in the test with DU-145 prostate, 108%.
With `O=C1N=NC2=C1c1c3ccccc3c(O)n1CC2`, the growth was 96.7% in the test with NCI-H23 lung; 105% in the test on NCI-H226 lung; 98.9% with NCI-H322M lung; 91.6% with HOP-62 NSCLC; 110% in the test with NCI-H460 lung; -36.3% (active) in the test with NCI-H522 lung. The growth was 45.1% in the test with A549/ATCC NSCLC, 101% with 786-0 renal, 129% with COLO 205 colon and 121% in the test with DU-145 prostate.
With `O=C(N/N=C/c1ccccc1)C(Oc1ccccc1)c1ccccc1` (stereo not given), the growth in the test with NCI-H23 lung is 89.1%; with NCI-H226 lung, 97.5%; in the test with NCI-H322M lung it was 94.2%; with HOP-62 NSCLC it was 95%; in the test with NCI-H460 lung it was 94.5%; with NCI-H522 lung, 65.5%. Besides, the growth with A549/ATCC NSCLC is 111%; with 786-0 renal it was 107%; in the test with COLO 205 colon, 109%; with DU-145 prostate, 107%.
In the case of `CC(C)=NNc1ncnc2c1ncn2C1OC(CO)C(O)C1O` (stereo not given), the growth in the test with NCI-H23 lung was 31.7%; in the test on NCI-H226 lung, 32%; with NCI-H322M lung, -1.85% (active); with HOP-62 NSCLC it was 7.08% (active); with NCI-H460 lung, -2.28% (active); in the test with NCI-H522 lung, 14.8%. The growth in the test with A549/ATCC NSCLC is 14.3%; with 786-0 renal it was 35%; with COLO 205 colon, 3.97% (active); with DU-145 prostate, 12.8%.
Regarding `Cc1ccc(Nc2nnc(-c3cc(-c4ccncc4)n(-c4ccccc4)n3)s2)cc1`, the growth with NCI-H23 lung is 90.5%; in the test with NCI-H226 lung, 86.2%; in the test with NCI-H322M lung, 98.7%; in the test on HOP-62 NSCLC, 114%; in the test on NCI-H460 lung, 56.8%; in the test with NCI-H522 lung, 84.5%. In addition, the growth in the test with A549/ATCC NSCLC was 60.5%; with 786-0 renal, 41.9%; with COLO 205 colon it was 73.8%; in the test with DU-145 prostate, 107%.
In the case of `CN(C)CCS(=O)(=O)CCN(C)C`, the growth in the test on NCI-H23 lung is 107%; with NCI-H226 lung it was 105%; with NCI-H322M lung it was 113%; in the test with HOP-62 NSCLC, 108%; with NCI-H460 lung, 97%; with NCI-H522 lung, 117%. The growth with A549/ATCC NSCLC was 106%; with 786-0 renal it was 98.7%; with COLO 205 colon, 105%; with DU-145 prostate, 103%.
Turning to `CCCCCCCCCCCCCCCCCC(=O)OCCCCCCC`, the growth is 94.8% in the test on NCI-H23 lung; 89.6% in the test on NCI-H226 lung; 109% in the test on NCI-H322M lung; 121% in the test with HOP-62 NSCLC; 109% with NCI-H460 lung; 107% in the test on NCI-H522 lung. Moreover, the growth with A549/ATCC NSCLC was 95.2%; with 786-0 renal, 114%; with COLO 205 colon, 110%; in the test with DU-145 prostate it was 104%.
`Cc1ccc(C(=O)N2C/C(=C/c3ccccc3)C(=O)/C(=C/c3ccccc3)C2)cc1`: the growth in the test with NCI-H23 lung was 78.6%; in the test with NCI-H226 lung, 71.2%; with NCI-H322M lung it was 80.5%; in the test on HOP-62 NSCLC, 76.9%; in the test on NCI-H460 lung it was 90%; in the test on NCI-H522 lung, 69%. Further, the growth was 84% in the test with A549/ATCC NSCLC, 53.6% in the test on 786-0 renal, 76.7% with COLO 205 colon and 58.3% in the test with DU-145 prostate.
Take `c1ccc(CNc2ncnc3scc(-c4cccs4)c23)nc1`: the growth in the test on NCI-H23 lung is 53.5%; in the test with NCI-H226 lung, 68.1%; in the test with NCI-H322M lung it was 86.3%; in the test on HOP-62 NSCLC, 65%; in the test on NCI-H460 lung, 77.4%; in the test with NCI-H522 lung, 60.4%. The growth in the test with A549/ATCC NSCLC was 56.6%; in the test on 786-0 renal, 79.6%; with COLO 205 colon, 89.7%; in the test on DU-145 prostate, 92.1%.
Turning to `Clc1ccc(Nc2ccnc(NCCCNc3ccnc4cc(Cl)ccc34)n2)cc1`, the growth in the test with NCI-H23 lung was 45.6%; in the test on NCI-H226 lung, 93.7%; in the test with NCI-H322M lung it was -16.7% (active); in the test on HOP-62 NSCLC it was 19.6%; in the test on NCI-H460 lung, -28.8% (active); in the test on NCI-H522 lung it was -76% (active). The growth with A549/ATCC NSCLC was -65.1% (active); in the test on 786-0 renal, -98.9% (active); with COLO 205 colon it was -91.1% (active); in the test on DU-145 prostate it was 9.74% (active).
As for `COc1ccc(C2CC(c3ccc(N(C)C)cc3)=NN2c2ccc(S(N)(=O)=O)cc2)cc1` (stereo not given), the growth in the test with NCI-H23 lung is 53.6%; in the test on NCI-H226 lung, 52.4%; in the test on NCI-H322M lung it was 83.1%; in the test on HOP-62 NSCLC it was 78.2%; with NCI-H460 lung it was 29.2%; in the test with NCI-H522 lung, 40.9%. For the same compound, the growth is 26.1% in the test on A549/ATCC NSCLC, 64.3% in the test on 786-0 renal, 55.4% in the test with COLO 205 colon and 78.4% with DU-145 prostate.
Take `COc1cc(-c2nc(-c3nnc(-c4ccccc4Cl)o3)c3ccccn23)cc(OC)c1OC`: the growth in the test on NCI-H23 lung was 91.1%; in the test on NCI-H226 lung, 84%; in the test with NCI-H322M lung, 88.3%; in the test on HOP-62 NSCLC, 87.2%; in the test with NCI-H460 lung, 95.4%; in the test with NCI-H522 lung, 78.4%. Moreover, the growth in the test with A549/ATCC NSCLC was 72%; in the test with 786-0 renal, 105%; with COLO 205 colon it was 85.4%; in the test with DU-145 prostate, 98.5%.
Regarding `Cc1cc(Cl)nc(N(CCCNc2ccnc3cc(Cl)ccc23)Cc2cccs2)n1`, the growth with NCI-H23 lung was -12.9% (active); in the test with NCI-H226 lung it was 41.1%; in the test with NCI-H322M lung, 29.7%; in the test with HOP-62 NSCLC it was 23.1%; with NCI-H460 lung, 7.09% (active); in the test with NCI-H522 lung it was -0.273% (active). Also, the growth in the test on A549/ATCC NSCLC is 18.1%; with 786-0 renal, 17.4%; in the test on COLO 205 colon, -73.3% (active); with DU-145 prostate it was 30.7%.
As for `c1ccc([C@H]2CN3CCSC3=N2)cc1`, the growth with NCI-H23 lung is 96.8%; in the test with NCI-H226 lung it was 97.4%; with NCI-H322M lung, 101%; in the test on HOP-62 NSCLC it was 109%; in the test with NCI-H460 lung, 114%; in the test with NCI-H522 lung it was 90.8%. The growth in the test with A549/ATCC NSCLC was 102%; in the test with 786-0 renal, 99.3%; in the test on COLO 205 colon, 106%; in the test on DU-145 prostate, 92.1%.
